# Assay results published in PubChem BioAssay AID1159580 (chemical genetic matrix, 2015).
# Out of some 5,500 compounds screened, about 2,000 (36%) were called active. Not shown: some 18% with an inconclusive outcome. The list shows a part of the results. Values without a mark were called inactive. Cut-off read from the data, not from the text of the source: active = normalized growth mostly below about 0.91 (no sharp cut-off); inconclusive = no clear call, values can overlap the other calls; inactive = mostly above about 0.92.
# Assay: chemical genetic growth profiling, strain panel (AID 1159580);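 note: tested at 20 µM; growth read once vehicle control cultures reached saturation at 30 °C; 1 = growth at the plate median or of vehicle wells; lower values mean less growth of the strain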
# Conditions: S. cerevisiae deletion strains, growth OD
smiles,measurement,setting,value
COc1ccc(NNC(=O)c2sc3ccccc3c2Cl)cc1,normalized growth,"locus YAR019C, strain CDC15, hits give low values",0.921
same,normalized growth,"locus YBL105C, strain PKC1, hits give low values",0.927
same,normalized growth,"locus YBR135W, strain CKS1, hits give low values",0.915
same,normalized growth,"locus YBR136W, strain MEC1, hits give low values",0.922
same,normalized growth,"locus YBR160W, strain CDC28, hits give low values",0.927
same,normalized growth,"locus YDL017W, strain CDC7, hits give low values",0.936
same,normalized growth,"locus YDL028C, strain MPS1, hits give low values",0.929
same,normalized growth,"locus YDL101C, strain DUN1, hits give low values",0.954
same,normalized growth,"locus YDL108W, strain KIN28, hits give low values",0.93
same,normalized growth,"locus YDL132W, strain cdc53, hits give low values",0.959
same,normalized growth,"locus YDL214C, strain PRR2, hits give low values",0.692 (active)
same,normalized growth,"locus YDR052C, strain DBF4, hits give low values",0.935
same,normalized growth,"locus YDR054C, strain cdc34, hits give low values",0.923
same,normalized growth,"locus YDR226W, strain ADK1, hits give low values",0.938
same,normalized growth,"locus YDR477W, strain SNF1, hits give low values",0.694
same,normalized growth,"locus YER123W, strain YCK3, hits give low values",0.287 (active)
same,normalized growth,"locus YER133W, strain GLC7, hits give low values",0.663 (active)
same,normalized growth,"locus YFL009W, strain cdc4, hits give low values",0.941
same,normalized growth,"locus YFL029C, strain CAK1, hits give low values",0.92
same,normalized growth,"locus YFR003C, strain YPI1, hits give low values",0.93
same,normalized growth,"locus YFR019W, strain FAB1, hits give low values",0.37 (active)
same,normalized growth,"locus YFR028C, strain CDC14, hits give low values",0.92
same,normalized growth,"locus YGR040W, strain KSS1, hits give low values",0.681 (active)
same,normalized growth,"locus YGR052W, strain FMP48, hits give low values",0.558 (active)
same,normalized growth,"locus YGR092W, strain DBF2, hits give low values",0.117 (active)
same,normalized growth,"locus YHR030C, strain SLT2, hits give low values",0.302 (active)
same,normalized growth,"locus YHR079C, strain IRE1, hits give low values",0.502 (active)
same,normalized growth,"locus YHR082C, strain KSP1, hits give low values",0.656
same,normalized growth,"locus YHR205W, strain SCH9, hits give low values",0.612
same,normalized growth,"locus YIL147C, strain SLN1, hits give low values",0.924
same,normalized growth,"locus YJL095W, strain BCK1, hits give low values",0.341 (active)
same,normalized growth,"locus YJL128C, strain PBS2, hits give low values",0.878
same,normalized growth,"locus YJL157C, strain FAR1, hits give low values",0.544 (active)
same,normalized growth,"locus YJR016C, strain ILV3, hits give low values",0.903
same,normalized growth,"locus YJR066W, strain TOR1 (second series), hits give low values",0.243 (active)
same,normalized growth,"locus YJR066W, strain TOR1, hits give low values",0.579
same,normalized growth,"locus YKL048C, strain ELM1, hits give low values",0.658 (active)
same,normalized growth,"locus YKL067W, strain YNK1, hits give low values",0.587 (active)
same,normalized growth,"locus YKL101W, strain HSL1, hits give low values",0.657 (active)
same,normalized growth,"locus YKL193C, strain SDS22, hits give low values",0.923
same,normalized growth,"locus YKL203C, strain TOR2, hits give low values",0.686 (active)
same,normalized growth,"locus YLR113W, strain HOG1, hits give low values",0.293 (active)
same,normalized growth,"locus YLR133W, strain CKI1, hits give low values",0.627 (active)
same,normalized growth,"locus YLR403W, strain SFP1, hits give low values",0.563 (active)
same,normalized growth,"locus YML070W, strain DAK1, hits give low values",0.419 (active)
same,normalized growth,"locus YMR001C, strain CDC5, hits give low values",0.925
same,normalized growth,"locus YMR205C, strain PFK2 (second series), hits give low values",0.659 (active)
same,normalized growth,"locus YMR277W, strain FCP1, hits give low values",0.926
same,normalized growth,"locus YNL006W, strain LST8, hits give low values",0.914
same,normalized growth,"locus YNL020C, strain ARK1, hits give low values",0.643 (active)
same,normalized growth,"locus YNL161W, strain CBK1, hits give low values",0.918
same,normalized growth,"locus YNL183C, strain NPR1, hits give low values",0.595
same,normalized growth,"locus YNL207W, strain RIO2, hits give low values",0.948
same,normalized growth,"locus YNL222W, strain SSU72, hits give low values",0.906
same,normalized growth,"locus YNL307C, strain MCK1 (second series), hits give low values",0.262 (active)
same,normalized growth,"locus YOL078W, strain AVO1, hits give low values",0.913
same,normalized growth,"locus YOL136C, strain PFK27, hits give low values",0.433 (active)
same,normalized growth,"locus YOR061W, strain CKA2, hits give low values",0.299 (active)
same,normalized growth,"locus YOR119C, strain RIO1, hits give low values",0.604 (active)
same,normalized growth,"locus YOR231W, strain MKK1, hits give low values",0.507 (active)
same,normalized growth,"locus YOR329C, strain SCD5, hits give low values",0.927
same,normalized growth,"locus YPL031C, strain PHO85, hits give low values",0.657 (active)
same,normalized growth,"locus YPL153C, strain RAD53, hits give low values",0.525 (active)
same,normalized growth,"locus YPL204W, strain HRR25, hits give low values",0.576 (active)
same,normalized growth,"locus YPL209C, strain IPL1, hits give low values",0.918
same,normalized growth,"locus YPL256C, strain CLN2, hits give low values",0.441 (active)
same,normalized growth,"locus YPR025C, strain CCL1, hits give low values",0.929
same,normalized growth,"locus YPR106W, strain ISR1, hits give low values",0.907
same,normalized growth,"locus YPR111W, strain DBF20, hits give low values",0.918
same,normalized growth,"strain NNK1, hits give low values",0.908
same,normalized growth,"strain TSCII, hits give low values",0.923
